# According to PubChem BioAssay AID651597 (National Center for Advancing Translational Sciences (NCATS), 2012):
# Among all 1,100 compounds or so, about 390 (35%) were called active. Inconclusive results (about 30%) are left out. Calls come from the whole dose curve; as a rule, active = well fitted inhibition curve with a large enough effect; inconclusive = small, poorly fitted or top-dose-only effect; inactive = flat fitted curve, though single readings scatter. This is one part of the list.
# Target: Luciferin 4-monooxygenase (Photinus pyralis) (UniProt P08659)
# Assay: qHTS of Nrf2 Activators: Hit Validation in Secondary FLuc Assay; note: nearly all actives have a fitted effect of over 65% in size
# Conditions: firefly luciferase inhibition counter-screen, luminescence; series mostly up to 57.5 µM; activity, negative = inhibition: at the top concentration
# How it was run: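 Counter-screen on purified firefly luciferase with ATP and D-luciferin at Km concentrations; compounds flagged if they inhibit the enzyme, indicating possible reporter stabilization rather than ARE activation.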
# % is set by controls: 0 for no effect and ±100 for the full control effect; potency is the fitted concentration of half-maximal effect.
SMILES,Potency,"activity, negative = inhibition"
S=c1[nH]nc(-c2ccco2)n1/N=C/C(Cl)=C/c1ccccc1,13.5 µM (active),
COc1ccccc1NC(=O)c1nc(S(=O)(=O)Cc2ccccc2)ncc1Cl,2.69 µM (active),
O=C(Nc1c(Br)cc2c(c1Br)Cc1ccccc1-2)C(F)(F)F,,-22.6% (inactive)
COc1ccccc1C(=O)O/N=C(\N)c1ccc(Cl)cc1,3.38 µM (active),
Cc1csc2nc(NC(=O)c3ccccc3)sc(=O)c12,2.39 µM (active),
CSc1nc(Oc2ccc3ccccc3c2)c2sccc2n1,inactive,
O=[N+]([O-])c1cccc(-c2nnc(-c3ccccc3)o2)c1,2.39 µM (active),
CSc1nc(Oc2ccc(Cl)cc2)c2sccc2n1,,3.01% (inactive)
O=[N+]([O-])c1ccccc1/C=N/Nc1nccnc1Cl,13.5 µM (active),
Cn1c(=O)n(CCc2ccccc2)c(=O)c2c1nc1n2CCN1Cc1ccco1,,-19.5% (inactive)
c1coc(CSc2ncnc3c2oc2ccccc23)c1,5.36 µM (active),
CSc1nnc(-c2ccco2)c(-c2ccco2)n1,4.78 µM (active),
Cc1ccc(Nc2nc(C(N)=O)c(NC(=O)c3ccccc3Br)s2)cc1,13.5 µM (active),
O=[N+]([O-])c1ccccc1C=NNc1ccccc1,2.69 µM (active),
O=C(CN1CCN(Cc2ccccc2)CC1)N/N=C\C=C/c1ccco1,,-3.19% (inactive)
O=C(/C=C/c1ccccc1Cl)Nc1nc(-c2cccs2)ns1,1.69 µM (active),
O=C(NC(=S)Nc1cnc2ccccc2c1)c1ccccc1,3.38 µM (active),
O=[N+]([O-])c1cccc2ccc(/C=C/c3ccc(F)cc3)nc12,2.39 µM (active),
c1coc(-c2cnc3ccccc3n2)c1,2.69 µM (active),
Oc1ccc(Cl)cc1-c1cc(-c2ccco2)[nH]n1,13.5 µM (active),
COc1cc(-c2noc(-c3cccs3)n2)cc(OC)c1OC,,-29% (inactive)
COc1ccc([N+](=O)[O-])cc1NC(=O)c1ccco1,,-0.817% (inactive)
O=C(NCc1ccco1)c1cc(=O)c2ccccc2o1,,0.0894% (inactive)
Cc1ccc([N+](=O)[O-])cc1NC(=O)c1ccccc1,,5.55% (inactive)
O=C1/C(=C/c2ccccc2O)SC(=S)N1Cc1cccnc1,16.9 µM (active),

SMILES,Potency,"activity, negative = inhibition"
COc1ccc(Sc2cnn(-c3ccccc3)c(=O)c2Cl)cc1,,-21% (inactive)
N#Cc1cccn1-c1nccc(-c2cccs2)n1,12 µM (active),
N/C(=N\OC(=O)c1cc(Cl)ccc1Cl)c1cccnc1,4.78 µM (active),
COc1ccc(NC(=O)c2ccc([N+](=O)[O-])s2)c([N+](=O)[O-])c1,,2.08% (inactive)
N#Cc1nc(-c2ccco2)oc1N1CCCC1,,6.93% (inactive)
Cc1cc(=O)n2nc(-c3ccccc3)sc2c1C#N,23.9 µM (active),
O=C1c2cccc3cccc(c23)C(=O)N1Cc1ccco1,,-1.75% (inactive)
Cc1ccc2ccc(C3C(=O)c4ccccc4C3=O)nc2c1,0.269 µM (active),
COc1ccc(Cl)cc1NC(=O)c1cc(-c2ccccc2O)n[nH]1,,-23.7% (inactive)
COC(=O)c1sccc1NC(=O)c1cccc(F)c1,,5.88% (inactive)
Cc1sc(NC(=O)c2ccco2)c(CN2CCCCC2)c1C,,-22.7% (inactive)
O=C(/C=C\c1ccc2c(c1)OCO2)CC1(O)C(=O)Nc2ccccc21 (stereo not drawn),9.53 µM (active),
Cc1noc(C)c1COc1ccccc1C(=O)NNC(=O)c1ccccc1F,,-1.09% (inactive)
Cc1sc(NC(=S)NC(=O)c2ccco2)c(C(N)=O)c1C,1.2 µM (active),
Cc1cccc(N=C/C(C(=O)C(F)(F)F)=C(\O)c2ccco2)c1,10.7 µM (active),
Cc1ccc(C(=O)Nc2nc(-c3ccco3)c(-c3ccco3)s2)o1,7.57 µM (active),
CC1CN(C(=O)/C=C/c2ccc([N+](=O)[O-])s2)CC(C)O1 (stereo not drawn),,4.93% (inactive)
COC(=O)[C@@]1(Sc2ccc(C)cc2)CC(=O)N(C(=O)/C=C/c2ccccc2)[C@@H]1c1ccccc1,,-4.35% (inactive)
Cc1ccc(Cl)c2sc(NC(=O)C3CC3)nc12,,2.02% (inactive)
CCC/C(=N\NC(=O)c1ccco1)c1ccc(Cl)s1,,-0.842% (inactive)
O=[N+]([O-])c1ccc(/C=N/Nc2ccc3ccccc3c2)o1,1.69 µM (active),
Cc1cc(C)c2oc(-c3ccc(C)c(NC(=O)/C=C/c4ccco4)c3)nc2c1,2.39 µM (active),
Cn1c(=O)c2nc(NCc3ccccc3)sc2n(C)c1=O,,5.85% (inactive)
O=C(Nc1cccc(/C=C/c2ccccn2)c1)c1ccc(-n2cncn2)cc1,2.13 µM (active),
O=C1C=C(C#Cc2ccccc2)C[C@@H](c2ccc(F)cc2)C1,,-5.22% (inactive)

SMILES,Potency,"activity, negative = inhibition"
Cc1cc(C)cc(NC(=O)Nc2cccs2)c1,2.39 µM (active),
c1ccc(-c2noc(-c3cccnc3)n2)cc1,3.01 µM (active),
COc1ccccc1NC(=O)C(=O)Nc1ccccn1,1.69 µM (active),
CCOc1ccccc1NS(=O)(=O)c1c(C(=O)OC)sc2cccc(F)c12,,2.09% (inactive)
CNc1ccc(Br)cc(C(=O)/C=C/c2ccc(Cl)cc2Cl)c1=O,4.78 µM (active),
N#C/C(=C\C=C\c1ccccc1[N+](=O)[O-])C(=O)NC1CCCCC1,,-27.7% (inactive)
O=C(Cn1cnc2ccccc21)N/N=C/C(Br)=C/c1ccccc1,,-29.9% (inactive)
CCc1cc2c(NCc3ccco3)ncnc2s1,,-4.96% (inactive)
CC(=O)N(/N=C1\Sc2ccccc2C1=O)c1ccccc1,0.301 µM (active),
Cc1cc(N2CCOCC2)n2nc(-c3cccc(F)c3)cc2n1,,-21.8% (inactive)
Cc1nc(NCc2ccco2)nc2c1C(=O)CC(C)C2 (stereo not drawn),,3.45% (inactive)
CC(=O)c1cc2c(cc1NC(=O)CSc1nc3ccccc3o1)OCO2,,-5.24% (inactive)
CC(=O)Nc1nc2cccc([N+](=O)[O-])c2s1,,-5.67% (inactive)
FC(F)(F)c1cc(-c2cccs2)nc(NCc2ccco2)n1,,-2% (inactive)
Cc1ccc(/C=C/C(=O)OCC(=O)Nc2cccnc2Cl)o1,,-0.884% (inactive)
COC(=O)[C@@H]1Cc2c([nH]c3ccccc23)C(C)(C)N1C(=O)CCl,,3.08% (inactive)
Cc1cccc(NC(=S)NC(=O)c2cccs2)n1,12 µM (active),
COc1ncccc1-c1cc2nc(NCCNC(C)=O)n(C)c(=O)c2s1,15.1 µM (active),
COc1ccc(NC(=O)c2cc(-c3cccs3)on2)c(OC)c1,,-23.9% (inactive)
COC(=O)c1sccc1NC(=O)c1ccc(Br)s1,,-17.3% (inactive)
COc1cc2c(cc1OC)/C(=C/c1ccc(Cl)cc1)C(=O)OC2,,-15.1% (inactive)
CN1C2CCC1/C(=C\c1ccc(F)cc1)C(=O)/C2=C/c1ccc(F)cc1,,2.61% (inactive)
N=c1oc2ccccc2cc1-c1nc(-c2ccccc2)cs1,2.69 µM (active),
